A selection: hits, their analogues and other compounds. The true share with any hit is near 7%.
AHR activator: AHR activators, primary screen, cell-based, luminescence, luciferase reporter, human | Aryl hydrocarbon receptor (Homo sapiens), P35869 | AHR-responsive luciferase reporter cells | activation, % at 5 µM | hit rate 2.5% among 320,000 | AID 2796, 2010; in the data active = activation above about 47%
NR3A LBD binder: binders of NR3A ligand-binding domain, primary screen, biophysical, differential scanning fluorimetry, uHTS; Glutamate receptor ionotropic, NMDA 3A (GRIN3A) ligand-binding domain; NR3A LBD differential scanning fluorimetry, Tm shift; 0% = protein alone, 100% = glycine-bound protein; Tm shift relative to glycine control, % at 25 µM; hit rate 2.5% among 340,000; AID 1259313, 2017;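 active = melting temperature shift of at least 10% of the positive control shift, at one fixed dose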
ADAM10 inh: human ADAM10 inhibitors, primary screen, biochemical, QFRET, HTS. hit rate 0.62% among 370,000. recombinant ADAM10, EDANS/DABCYL FRET peptide cleavage, 3 h. inhibition, % at 7 µM. Disintegrin and metalloproteinase domain-containing protein 10 (Homo sapiens), O14672;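 active = inhibition above a per-campaign cutoff equal to the mean of compounds falling between control-based bounds plus 3 SD, cut at about 20% in these data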
ADAM17 inh: ADAM17 inhibitors, primary screen, biochemical, QFRET | inhibition, % at 6.95 µM | Disintegrin and metalloproteinase domain-containing protein 17 (Homo sapiens), P78536 | recombinant ADAM17, EDANS/DABCYL FRET peptide cleavage | AID 720648, 2013 | hit rate 0.83% among 370,000;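 active = inhibition above the mean of compounds lying between control limits plus 3 SD, set per campaign, cut at about 8.5% in these data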
rCAG RNA binder: binders of r(CAG) RNA repeats, primary screen, biochemical, fluorescence | r(CAG) RNA repeat, TO-PRO-1 dye displacement fluorescence | inhibition, % at 3 µM | hit rate 1.3% among 370,000;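 active = inhibition above the plate cutoff, the mean of all test compounds on that plate plus 3 SD, cut at about 35% in these data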;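 note: higher means more dye released from RNA so lower well fluorescence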
proKLK7 act: proKLK7 zymogen activators, primary screen, biochemical, fluorescence intensity | activation, % at 7 µM | AID 652039, 2013 | purified proKLK7, EDANS-DABCYL substrate fluorescence; 100% is mature enzyme control, 0% vehicle | hit rate 0.9% among 370,000;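 active = activation above the mean of all tested compounds plus 3 SD, computed per campaign excluding outliers beyond control limits, cut at about 13% in these data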
Target sequence (P49862 whole entry, looked up): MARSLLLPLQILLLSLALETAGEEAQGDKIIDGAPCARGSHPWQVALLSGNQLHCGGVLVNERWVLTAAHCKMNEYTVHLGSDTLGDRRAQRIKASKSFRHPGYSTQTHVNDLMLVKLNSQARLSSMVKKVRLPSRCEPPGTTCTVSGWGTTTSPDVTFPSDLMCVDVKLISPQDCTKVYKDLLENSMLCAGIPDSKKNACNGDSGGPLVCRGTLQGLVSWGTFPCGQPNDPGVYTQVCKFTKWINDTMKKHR
Each line names hits and unclear results; the compound was inactive in the other large screens.

N#Cc1cccc(OC[C@@H](O)CN2CCC(C(O)(c3ccccc3)c3ccccc3)CC2)c1	none (no result: AHR activator, NR3A LBD binder)
CC(=O)Nc1cccc(/C(C)=N/NC(=O)c2ccc(Cl)cc2Cl)c1	none
CCCn1c(N)c(N(CCOC)C(=O)c2cc(S(=O)(=O)N3CCCCCC3)ccc2OC)c(=O)[nH]c1=O	none
Cc1ccc(Nc2nc(-c3cccnc3)cs2)cc1Cl	none
COc1cc(C2N=C(c3ccccc3)NO2)cc(Br)c1O (configuration not stated)	AHR activator 64.6
O=C(N/C(=C/c1ccc(Cl)cc1)c1nc2ccccc2[nH]1)c1ccco1	AHR activator 70
C=CCNc1cccc2c1S(=O)(=O)N[C@@H](CC(C)C)CO2	none (no result: AHR activator, NR3A LBD binder)
Cc1ccc(C(C)C)c(OCc2ccc(C(=O)N/N=C/c3cccc(O)c3O)cc2)c1	NR3A LBD binder 23.9
COc1cc(C(=O)Nc2c(C(=O)O)[nH]c3ccccc23)cc(OC)c1OC	none (no result: AHR activator)
CC(C)C(C)NC(=O)CN1C(=O)NC(c2ccccc2)(c2ccccc2)C1=O (configuration not stated)	none
O=C(CNc1ccccc1)N/N=C/c1ccc2c(c1)OCCO2	NR3A LBD binder 16
O=C(Nc1nc2ncccn2c1-c1ccc(F)cc1)c1ccccc1	none (no result: AHR activator, NR3A LBD binder)
CNc1ncnc2c1ncn2[C@H]1CN(Cc2ccc(F)cc2)C[C@@H](CO)O1	none (no result: AHR activator, NR3A LBD binder)
CC(C(=O)Nc1cccc(S(=O)(=O)N2CCOCC2)c1)N1CCN(C)CC1 (configuration not stated)	none
C[C@H](CO)N1C[C@H](C)[C@@H](CN(C)C(=O)NC2CCCCC2)Oc2c(NC(=O)Nc3ccc(C(F)(F)F)cc3)cccc2C1=O	NR3A LBD binder 11
Cc1ccc(C(=O)NNC(=O)c2ccncc2)cc1[N+](=O)[O-]	none
COc1ccc(S[C@]2(C(=O)N3CCCC3)CC(=O)N(S(=O)(=O)c3ccc(F)cc3)[C@@H]2c2ccc(OC)cc2)cc1	none (no result: AHR activator, NR3A LBD binder)
O=C(N/N=C/c1cn(-c2cccs2)nc1-c1ccccc1)c1ccc(O)cc1	NR3A LBD binder 12
C[C@H]1[C@@H](OC(=O)NCc2ccc(Cl)c(Cl)c2)CC[C@@]23CCCN2C(=O)CCC[C@@H]13	none (no result: AHR activator, NR3A LBD binder, rCAG RNA binder, proKLK7 act)
CC(=O)c1sc2nc(-c3cccs3)ccc2c1N	NR3A LBD binder 22.4
O=C(Nc1cccc(Cl)c1)OCc1cn(-c2ccccc2)nn1	NR3A LBD binder 10.7
COc1ccc(CC(=O)Nc2cccc(-c3cn4ccccc4n3)c2)cc1	none
O=C(COc1ccccc1)Nc1cccc(-c2nc3cc4ccccc4cc3[nH]2)c1	NR3A LBD binder 26
N#Cc1cccc(C#N)c1Oc1ccc(S(=O)(=O)Nc2ccc(Cl)cc2)cc1	NR3A LBD binder 10
N#Cc1cc2c(N)c(C(=O)Nc3ccccc3)sc2nc1N	AHR activator 64.2 (no result: NR3A LBD binder, ADAM10 inh, ADAM17 inh, rCAG RNA binder, proKLK7 act)
Cc1ccc(-n2c(SCC(=O)c3ccc(F)cc3)nnc2-c2cccnc2)cc1	none (no result: AHR activator, NR3A LBD binder)
Cn1cc(/C=C/c2cc[n+](C)cc2)c2cc(Cl)ccc21	AHR activator 47
CCCc1ccc(OC(=O)c2ccc(O)cc2Cl)cc1	NR3A LBD binder 16
O=C(NCC1CCCO1)c1ccc(COc2ccc(F)cc2)o1 (configuration not stated)	none
CCCSc1nc(N2CCOCC2)c2c(c1C#N)CCCC2	NR3A LBD binder 19
CC(=O)Nc1ccc(O)c(-c2nc3ccccc3s2)c1	AHR activator 72
COc1cc(-c2nc3ccccc3s2)ccc1O	AHR activator 48
CCN(CC)S(=O)(=O)c1ccc2oc(C(=O)NC(C)C)c(C)c2c1	none
